PTPN22 act = LYP (human) phosphatase activation. Q9Y2R2. recombinant LYP, DiFMUP fluorescence; 0 = plate median, 100 = signal doubled. activation, % at 2 µM. AID 697. actives 0.11% (n = 96,000);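 active = activation at 2 µM above a set limit, the mean plus 5 SD, cut at about 37% in these data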
Cdc25B block = human M-phase inducer phosphatase 2 inhibition. inhibition, %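 (compounds tested at 10 µM final in the well)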. actives 0.1% (n = 65,000). recombinant Cdc25B, OMFP fluorescence Ex485/Em525. P30305. AID 368; in the data active = inhibition above about 50%
Target sequence (P30305 whole entry, looked up): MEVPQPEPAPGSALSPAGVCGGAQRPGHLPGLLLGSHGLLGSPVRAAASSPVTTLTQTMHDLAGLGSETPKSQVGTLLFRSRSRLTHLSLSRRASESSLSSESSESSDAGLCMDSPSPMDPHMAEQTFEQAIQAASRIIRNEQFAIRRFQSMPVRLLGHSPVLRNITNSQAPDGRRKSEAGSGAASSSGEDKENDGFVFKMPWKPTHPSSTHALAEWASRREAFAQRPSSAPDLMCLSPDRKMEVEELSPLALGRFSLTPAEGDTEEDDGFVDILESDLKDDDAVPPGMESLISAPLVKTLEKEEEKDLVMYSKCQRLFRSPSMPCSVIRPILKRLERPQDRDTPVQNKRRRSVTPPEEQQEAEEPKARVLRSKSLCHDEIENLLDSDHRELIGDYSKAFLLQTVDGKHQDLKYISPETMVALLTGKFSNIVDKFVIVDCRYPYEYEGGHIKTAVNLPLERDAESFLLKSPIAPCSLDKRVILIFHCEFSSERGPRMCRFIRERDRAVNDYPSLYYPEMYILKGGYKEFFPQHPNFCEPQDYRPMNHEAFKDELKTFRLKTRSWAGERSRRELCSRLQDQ
DUSP1 inh = inhibitors of human MKP-1 phosphatase; recombinant MKP-1, OMFP hydrolysis fluorescence; inhibition, %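 (compounds tested at a single concentration somewhere between 10 and 100 µM)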; actives 0.15% (n = 65,000); P28562;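 active = inhibition above about 50%, limit read from the data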;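 note: 0% = DMSO max control wells and 100% = wells with enzyme stopped by NaOH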
FXIIa inh mix = inhibitors of human coagulation factor XIIa, pooled mixtures. purified FXIIa, fluorogenic substrate. inhibition, % at 5 µM. actives 0.2% (n = 62,000). AID 684;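 note: 0% = enzyme without compound and 100% = no enzyme blank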
PTPN22 inh 2 = blocks human PTPN22 phosphatase activity | recombinant LYP catalytic domain, DiFMUP fluorescence | inhibition, % at 2 µM | actives 0.21% (n = 96,000);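 active = inhibition at 2 µM at or above a set limit, the screen mean plus 3 SD, cut at about 24% in these data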;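 note: 0% = DMSO with enzyme and 100% = enzyme fully blocked by orthovanadate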
FXIa mix inh = factor XIa (human) inhibition, mixture screen; P03951; purified FXIa, fluorogenic substrate, pooled mixtures; inhibition, % at 5 µM; actives 0.19% (n = 62,000); AID 680;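 note: each value is inhibition by a whole ten-compound pool holding the compound; 0% = enzyme with no mixture and 100% = wells lacking enzyme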
An asterisk follows results filed as active; u = inconclusive; x = no result given. Most compounds without a hit are left out; they make up all but 0.63% or so of the library. Cut-off read from the data, not from the text of the source, unless noted: active = inhibition above about 20% (passing the limit was not always enough); inactive = the rest.

SMILES | PTPN22 act | Cdc25B block | DUSP1 inh | FXIIa inh mix | PTPN22 inh 2 | FXIa mix inh
CCNC(=S)NNC(=O)c1ccccc1OC(F)F | -0.6 | x | x | x | -3.6 | x
Cc1ncc(CSc2nc3ccccc3[nH]2)c(N)n1 | 12.0 | -4.1 | 0.0 | 0.3 | -13.9 | 2.1
COc1ccc(-n2c(CNC(=O)c3ccc(S(=O)(=O)N4CCCC4)cc3)n[nH]c2=S)cc1 | -3.1 | -10.4 | -11.0 | 21.9* | 1.6 | -5.3
Cc1nccn1-c1cc(C(C)C)c(C#N)c2nc3ccccc3n12 | x | 28.8 | -25.3 | x | x | x
O=c1c(-c2nnc(SCc3ccc(Cl)cc3Cl)o2)cccn1Cc1ccccc1 | -22.8 | x | x | x | 24.8* | x
COc1cc2c(cc1NS(=O)(=O)N1CCCCC1)oc1ccccc12 | -4.9 | x | x | x | 5.7 | x
Cc1ccc(-c2nc3ccccn3c2NC(=O)c2ccco2)cc1 | -0.2 | x | x | x | 0.3 | x
CC(OC(=O)c1ccco1)C(=O)NC1CCCCC1 (stereo unspecified) | -30.0 | 1.7 | 6.2 | -10.5 | 28.2* | -3.2
Cc1ccc(CCNC(=O)CCNS(=O)(=O)c2ccc3c(c2)c(=O)n(C)c(=O)n3C)cc1 | -1.6 | 1.5 | -1.9 | 1.5 | 0.9 | 3.2
COc1cccc(C2C3=C(CCCC3=O)Nc3nc4ccccc4n32)c1OC (stereo unspecified) | x | 5.3 | 3.8 | -14.8 | x | 1.7
CCOC(=O)c1c(C)[nH]c(C(=O)COC(=O)C2CC2C)c1C (stereo unspecified) | -6.3 | -17.5 | 20.3 | 6.1 | 3.9 | 27.3*
N#Cc1cccc(NC(=O)CSc2ccc3c4c(cccc24)C(=O)c2ccccc2-3)c1 | -8.7 | x | x | x | 11.2 | x
CCC(=O)Nc1nc2ccc(S(C)(=O)=O)cc2s1 | -0.1 | x | x | x | 0.6 | x
CCCSc1nc(C)c(-c2csc(C(C#N)=C3CCCC3)n2)cc1C#N | -26.6 | 22.0 | 11.7 | 20.1 | 25.8* | 11.2
COc1cccc(OC)c1-c1nn2c(-c3cc(-c4ccccc4)n[nH]3)nnc2s1 | -38.7 | -0.2 | 33.0 | -17.3 | 37.5* | 4.7
Cc1sc(NC(=O)c2sc3nc4c(C)cccc4cc3c2N)c(C#N)c1C | -54.2 | x | x | x | 55.6* | x
Cc1nc2c(c(=O)n1CCC1=CCCCC1)c1nc3ccccc3nc1n2/N=C/c1ccccc1 | -38.6 | x | x | x | 38.7* | x
COC(=O)CSc1nnc(CNc2ccc(Cl)cc2)n1-c1ccccc1 | 11.2 | x | x | x | -8.9 | x
Cc1c(NC(=O)C2CCCN(S(=O)(=O)c3cnc[nH]3)C2)c(=O)n(-c2ccccc2)n1C (stereo unspecified) | 1.9 | -0.6 | 4.5 | 2.5 | -4.9 | 24.3*
O=S(=O)(c1ccccc1)c1ccccc1/C=N\O | -7.9 | 3.3 | 13.0 | 24.6* | 5.9 | -3.7
O=C(Cc1nc(-c2ccc([N+](=O)[O-])cc2)cs1)Nc1ccccc1 | -5.3 | x | x | x | 8.9 | x
COc1ccccc1CNC(=O)c1cnc2sccn2c1=O | x | 2.6 | 14.4 | 2.5 | x | -2.5
Cn1c(=O)c2cc(NC(=O)c3ccccc3Cl)c(=O)oc2n(C)c1=O | x | 2.1 | 4.7 | 1.1 | x | 32.7*
CC(C)(C)c1cnnn1-c1ccc(NC(=O)c2ccc3c(c2)OCO3)cc1 | -0.4 | 2.3 | 23.9 | 6.0 | -1.5 | 6.3
CN1Cc2cc(C(=O)c3cc(Cl)cc(CSc4ncccn4)c3O)cnc2NC1=O | 5.5 | 5.3 | 54.7* | 17.1 | -8.7 | 3.6
SMILES | PTPN22 act | Cdc25B block | DUSP1 inh | FXIIa inh mix | PTPN22 inh 2 | FXIa mix inh
CCC(=O)Nc1ccc(NC(=O)CSc2nnnn2C(C)C)cc1 | 9.2 | -11.0 | -4.5 | 0.9 | -5.9 | 27.3*
COc1ccccc1/C=C\C=N\n1c(C2CCCCC2)n[nH]c1=S | -22.1 | x | x | x | 24.9* | x
Cn1ncc2c1ncn1c(-c3ccccc3Cl)nnc21 | x | -5.0 | -10.1 | 10.4 | x | 0.3
COc1ccc2cc(CN(Cc3ccco3)Cc3nnnn3C3CCCCC3)c(=O)[nH]c2c1 | -7.3 | -6.6 | u | -15.0 | 5.3 | -5.7
COc1cccc(Oc2ccc(N)cn2)c1 | -2.5 | -11.3 | -4.2 | 23.2* | 2.4 | -9.0
COc1ccc(-n2ncc3c(SCC(=O)N4CCN(c5ccccc5OC)CC4)ncnc32)cc1 | -2.2 | x | x | x | -1.3 | x
CC(C(=O)O)N1C(=O)/C(=C/C=C/c2ccco2)SC1=S (stereo unspecified) | -23.6 | x | x | x | 25.2* | x
CC1CCCCC1NC(=O)CCn1c(=O)oc2ccccc21 (stereo unspecified) | -5.3 | -1.3 | 77.1* | x | 6.5 | x
CCOC(=O)c1c(N2C(=O)C3C4C=CC(O4)C3C2=O)sc2c1CCCC2 (stereo unspecified) | -3.5 | 1.9 | 11.7 | -1.4 | 5.7 | -7.8
COC(=O)c1cc(S(=O)(=O)n2nc(C)c(Br)c2C)c(Cl)cc1Cl | -9.4 | x | x | x | 10.8 | x
COc1ccccc1CNC(=O)c1cnc2ccccn2c1=O | x | -8.4 | 10.3 | -0.3 | x | 20.9*
COc1ccc(CC(=S)N2CCOCC2)cc1 | 5.1 | x | x | x | -7.3 | x
CCc1ccc2[nH]c3nc(SCc4nnc(-c5ccc(C)cc5)o4)nnc3c2c1 | -4.9 | x | x | x | 2.0 | x
CCOC(=O)C(C(=O)OCC)C(C(=O)OCC)N1CCOCC1 (stereo unspecified) | -7.4 | x | x | x | 8.3 | x
O=C(c1ccc(Cl)cc1)c1cnc2ccccn12 | 16.8 | x | x | x | -17.4 | x
O=C1CCN2C=Nc3cccc4ccc1c2c34 | -1.7 | 79.9* | 10.7 | 2.4 | 1.1 | -0.7
O=C1CC(=C2c3ccccc3-c3ccccc32)C(=O)N1CCCCN1CCN(c2ccccc2)CC1 | -44.7 | x | x | x | 45.0* | x
Clc1ccc(C2=Nn3c(nnc3-c3cc(-c4ccccc4)n[nH]3)SC2)cc1 | -23.6 | x | x | x | 27.5* | x
Cc1c(CCOC(=O)C2C3CC4CC(C3)CC2C4)sc[n+]1CC(=O)c1ccc(Br)cc1 (stereo unspecified) | -31.7 | x | x | x | 33.4* | x
CC(=O)Nc1nc(CC(=O)c2ccccc2)cs1 | x | -10.2 | 4.7 | -13.1 | x | 35.9*
CC(=O)c1ccc(-n2nncc2C(C)(C)C)cc1 | -0.9 | -10.0 | 1.6 | 34.5* | -2.5 | 1.2
O=[N+]([O-])c1ccc(N2CCN(S(=O)(=O)c3ccc(Cl)cc3)CC2)cc1NCc1cccnc1 | -20.1 | x | x | x | 24.3* | x
CCOC(=O)c1ccc(NC(=O)CC2NCCNC2=O)cc1 (stereo unspecified) | -30.0 | x | x | x | 31.5* | x
CCOC(=O)c1cn(-c2nc(-c3ccc(Cl)c(Cl)c3)cs2)c2c(F)c(N3CCOCC3)c(F)cc2c1=O | -24.7 | x | x | x | 28.2* | x
COc1ccc2nc(SCc3cnc(C)nc3N)[nH]c2c1 | -57.1 | -16.6 | 6.4 | 3.6 | 57.9* | 1.2
CC(=O)Nc1nc(COc2ccccc2)cs1 | 1.9 | -10.1 | 8.1 | 0.0 | -3.2 | 4.3
Cc1cc(OCCn2cc(/C(N)=N/O)c3ccccc32)ccc1Cl | 4.8 | x | x | x | -7.0 | x
CCCCC1CCC(/C(N)=N/O)CC1 (stereo unspecified) | 1.3 | -2.1 | -9.7 | 5.9 | -2.3 | 1.5
CCOC(=O)CC(=O)CSc1nnc2sc3ccccc3n12 | 7.6 | 1.1 | 77.7* | x | -11.0 | x
O=C(CSc1nc2ccccc2o1)Nc1ccccc1N1CCCCCC1 | 3.3 | -9.4 | 4.0 | 1.7 | -0.4 | 38.0*
